Records with an inconclusive call do not appear. The source made the active and inactive calls.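 How the source made its calls, unless noted: active means differentiation response of at least 50%, scaled between solvent and reference control, from cells with both markers; inactive means the rest.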
Tests used:
[1] = rapamycin-like changes in RPL19A-GFP expression – cell-based, S. cerevisiae, multiplex flow cytometry, primary screen (AID 1862; in the data active means percent of DMSO control GFP below about 86%;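 further: lower values mimic rapamycin by blocking the RPL19A rise seen in DMSO cells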); details: S. cerevisiae RPL19A-GFP strain, flow cytometry fluorescence, 3 h; at 10 µM; stronger effect = lower value
[2] = TOR pathway GLN3 branch reporter MEP2-GFP changes – S. cerevisiae, multiplex flow cytometry, primary screen (AID 1867;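 active means GFP response, as percent of the DMSO control, above the screen-wide mean plus 3 SD, about 139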;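 further: median GFP channel fluorescence of barcode-gated MEP2-GFP cells measured by flow cytometry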); details: S. cerevisiae MEP2-GFP strain, 3 h, at 10 µM, stronger effect = higher value, 100% means same as DMSO wells
[3] = TOR pathway RTG branch CIT2 reporter changes – S. cerevisiae, GFP fusion, multiplex flow cytometry, primary screen (AID 1870;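 active means percent response above a set limit, the screen-wide mean plus 3 SD, cut at about 130% in these data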;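 further: barcoded CIT2-GFP strain pooled with four other GFP strains with rapamycin as positive control; median GFP fluorescence per well over plate mean of DMSO wells so 100% = DMSO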); details: S. cerevisiae CIT2-GFP expression, 3 h, at 10 µM, stronger effect = higher value
[4] = TOR pathway LAP4-GFP level changes – S. cerevisiae, multiplex flow cytometry, primary screen (AID 1873;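 active means GFP signal, as percent of the solvent control, above the screen mean plus 3 SD, about 149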); details: S. cerevisiae LAP4-GFP expression, 3 h, at 10 µM, stronger effect = higher value
[5] = yeast AGP1-GFP level changes, GLN3 branch – cell-based, multiplex flow cytometry, S. cerevisiae, primary screen (AID 1887;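 active means GFP signal above the screen-wide mean plus 3 SD, that is over about 124.5% of the solvent control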;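 further: AGP1-GFP fusion strain of S. cerevisiae within a five-strain barcoded multiplex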); details: 3 h, at 10 µM, stronger effect = higher value
[6] = reduced mouse 2C T cell binding to pMHC/ICAM-1 vesicles – MLPCN validation set, flow cytometry, LFA-1/ICAM-1 modulator project, pilot screen (AID 2523;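 active means response below a set limit, under 55% cells CD8-positive and vesicle-bound, and CD8 cells' 90th-percentile brightness under 279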;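 on vesicle binding response: mean PE anti-B7-1 fluorescence of CD8+ cells relative to row control; 100% = QL9-loaded vesicles with DMSO vehicle in the same plate row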); details: 2C mouse CD8+ T cells, at 7 µM, stronger effect = lower value; double positive events: measured here: CD8+/vesicle+ event percentage
[7] = molecular target: Integrin beta-1 (Homo sapiens) + Integrin alpha-4 (Homo sapiens) (UniProt P13612+P05556); experiment: alpha4beta1 integrin LIBS antibody binding reduction – U937 cells, HUTS-21 mAb, flow cytometry, validation set, VLA-4 allosteric modulator project, pilot screen (AID 2674;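 active means inhibition above 50%, about 3 SD of the validation set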;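 further: antibody binding induced by the VLA-4 ligand LDV present at three times its Kd; 0% = LDV ligand with antibody and no compound and 100% = antibody without LDV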); details: HUTS-21 LIBS mAb binding, at 6.7 µM, stronger effect = higher value, binding induced by LDV ligand
Integrin beta-1 (Homo sapiens) + Integrin alpha-4 (Homo sapiens), sequence (P05556 whole entry, looked up): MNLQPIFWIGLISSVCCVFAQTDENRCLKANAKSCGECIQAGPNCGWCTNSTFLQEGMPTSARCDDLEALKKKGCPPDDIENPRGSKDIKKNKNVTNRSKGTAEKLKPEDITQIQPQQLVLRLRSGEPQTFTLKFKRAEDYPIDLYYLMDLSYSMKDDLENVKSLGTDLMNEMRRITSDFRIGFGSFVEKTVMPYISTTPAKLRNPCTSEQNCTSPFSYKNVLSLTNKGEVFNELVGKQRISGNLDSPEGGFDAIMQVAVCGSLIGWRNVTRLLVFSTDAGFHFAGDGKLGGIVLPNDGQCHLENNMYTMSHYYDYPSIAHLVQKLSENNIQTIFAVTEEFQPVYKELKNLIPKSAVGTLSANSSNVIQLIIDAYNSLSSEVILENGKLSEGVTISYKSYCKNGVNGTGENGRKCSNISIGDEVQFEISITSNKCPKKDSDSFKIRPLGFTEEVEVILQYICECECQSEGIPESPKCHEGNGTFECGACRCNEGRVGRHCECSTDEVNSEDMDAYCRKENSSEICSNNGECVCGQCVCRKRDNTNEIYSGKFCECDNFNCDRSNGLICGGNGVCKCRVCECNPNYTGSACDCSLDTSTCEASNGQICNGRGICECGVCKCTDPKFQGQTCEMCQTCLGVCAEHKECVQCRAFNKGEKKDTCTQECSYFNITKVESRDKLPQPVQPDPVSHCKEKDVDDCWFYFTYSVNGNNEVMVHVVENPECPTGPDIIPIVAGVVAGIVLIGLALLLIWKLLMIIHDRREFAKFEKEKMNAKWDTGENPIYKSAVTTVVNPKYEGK
Integrin beta-1 (Homo sapiens) + Integrin alpha-4 (Homo sapiens), sequence (P13612 whole entry, looked up): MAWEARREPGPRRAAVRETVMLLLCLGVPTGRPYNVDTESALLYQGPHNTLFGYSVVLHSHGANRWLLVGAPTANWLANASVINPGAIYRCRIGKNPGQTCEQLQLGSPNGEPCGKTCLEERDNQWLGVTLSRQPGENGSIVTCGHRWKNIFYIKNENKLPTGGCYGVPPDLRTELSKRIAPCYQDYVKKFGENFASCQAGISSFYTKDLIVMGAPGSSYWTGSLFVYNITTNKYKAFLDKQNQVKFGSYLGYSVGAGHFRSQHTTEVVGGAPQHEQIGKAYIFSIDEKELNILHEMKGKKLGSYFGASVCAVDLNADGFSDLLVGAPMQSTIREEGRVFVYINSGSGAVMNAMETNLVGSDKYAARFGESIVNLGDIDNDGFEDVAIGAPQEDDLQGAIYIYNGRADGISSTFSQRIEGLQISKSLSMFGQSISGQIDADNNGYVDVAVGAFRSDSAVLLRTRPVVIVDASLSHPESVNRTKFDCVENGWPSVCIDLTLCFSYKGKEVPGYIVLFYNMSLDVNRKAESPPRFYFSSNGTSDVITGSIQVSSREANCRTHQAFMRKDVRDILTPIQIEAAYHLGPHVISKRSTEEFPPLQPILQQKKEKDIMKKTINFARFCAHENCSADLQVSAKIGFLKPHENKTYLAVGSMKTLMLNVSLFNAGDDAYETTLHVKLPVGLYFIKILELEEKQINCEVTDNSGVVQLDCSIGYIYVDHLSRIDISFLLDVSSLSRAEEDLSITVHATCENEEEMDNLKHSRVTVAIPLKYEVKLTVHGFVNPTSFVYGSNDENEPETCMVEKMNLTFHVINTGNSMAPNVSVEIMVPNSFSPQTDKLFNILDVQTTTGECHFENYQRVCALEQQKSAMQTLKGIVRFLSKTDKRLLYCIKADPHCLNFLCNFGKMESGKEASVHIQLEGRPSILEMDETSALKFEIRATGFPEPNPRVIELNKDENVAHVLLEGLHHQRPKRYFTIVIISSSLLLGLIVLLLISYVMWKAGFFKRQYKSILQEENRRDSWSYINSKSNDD

[8] = calorie-restriction mimetic ROS inhibitors, yeast – validation compound set, pilot screen (AID 2706;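 active means superoxide response below 65% of plate, a cut near 3 SD across the whole screen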;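 further: yeast exposed to compound for one week at 30 degrees C before staining; 100% = mean of all compound wells on the same plate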); details: S. cerevisiae aging, superoxide DHE fluorescence; at 10 µM; stronger effect = lower value
[9] = molecular target: Beta-adrenergic receptor kinase 1 (Homo sapiens) (UniProt P25098); experiment: GRK2 binders displacing RNA aptamer, biochemical, validation, human GRK2, bead flow cytometry (AID 488806;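 active means aptamer binding inhibition above 30%, about 3 SD of noise from non-fluorescent compounds; inactive means inhibition at or below 30%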); details: bead-bound GRK2, FAM-aptamer displacement, at 10 µM, stronger effect = higher value
Beta-adrenergic receptor kinase 1 (Homo sapiens), sequence (P25098 whole entry, looked up): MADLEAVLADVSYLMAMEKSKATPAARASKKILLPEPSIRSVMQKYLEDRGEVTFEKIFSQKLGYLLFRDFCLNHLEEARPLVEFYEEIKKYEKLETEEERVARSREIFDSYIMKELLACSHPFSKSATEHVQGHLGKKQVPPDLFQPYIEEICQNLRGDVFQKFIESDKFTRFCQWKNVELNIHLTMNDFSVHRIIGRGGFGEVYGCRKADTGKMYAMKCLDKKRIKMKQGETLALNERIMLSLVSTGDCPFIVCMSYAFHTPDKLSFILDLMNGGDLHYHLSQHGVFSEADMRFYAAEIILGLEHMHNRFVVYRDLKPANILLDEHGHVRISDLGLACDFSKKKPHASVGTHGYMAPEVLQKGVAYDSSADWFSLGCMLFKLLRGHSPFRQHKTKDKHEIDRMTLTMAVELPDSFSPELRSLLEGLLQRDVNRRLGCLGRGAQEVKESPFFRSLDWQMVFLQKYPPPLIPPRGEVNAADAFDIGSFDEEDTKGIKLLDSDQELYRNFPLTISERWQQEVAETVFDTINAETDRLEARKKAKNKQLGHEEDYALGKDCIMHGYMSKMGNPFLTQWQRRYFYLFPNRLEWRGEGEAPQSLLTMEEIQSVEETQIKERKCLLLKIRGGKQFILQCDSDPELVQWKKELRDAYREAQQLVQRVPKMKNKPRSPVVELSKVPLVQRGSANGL

[10] = molecular target: Beta-2 adrenergic receptor (Homo sapiens) (UniProt P07550); experiment: agonist-induced loss of surface beta2AR – cell-based, FAP fluorogen, flow cytometry, validation set, pilot screen (AID 504459;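 active means percent response above 42, roughly 3 SD of non-fluorescent test compounds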;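 further: agonist-driven loss of surface beta2AR via internalization measured by FAP dye flow cytometry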); details: Am2.2-beta2AR cells, at 10 µM, stronger effect = higher value
Beta-2 adrenergic receptor (Homo sapiens), sequence (P07550 whole entry, looked up): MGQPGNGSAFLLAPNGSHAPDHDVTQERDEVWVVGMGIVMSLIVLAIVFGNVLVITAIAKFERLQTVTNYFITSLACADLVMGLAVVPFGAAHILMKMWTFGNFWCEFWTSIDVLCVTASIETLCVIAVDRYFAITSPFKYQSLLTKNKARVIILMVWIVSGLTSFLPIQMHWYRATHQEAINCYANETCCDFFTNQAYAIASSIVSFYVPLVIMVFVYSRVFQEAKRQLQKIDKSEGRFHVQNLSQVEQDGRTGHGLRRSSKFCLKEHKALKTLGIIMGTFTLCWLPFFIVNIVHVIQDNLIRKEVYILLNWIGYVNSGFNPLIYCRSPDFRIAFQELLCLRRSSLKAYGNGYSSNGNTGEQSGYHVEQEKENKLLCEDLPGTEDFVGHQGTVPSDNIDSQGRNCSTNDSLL

[11] = molecular target: AP-2 complex subunit beta (Homo sapiens) (UniProt P63010); experiment: beta-arrestin/AP2 interaction blockers – biochemical, validation set, GST-AP2 beads, flow cytometry, pilot screen (AID 504541;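 active means inhibition above 54%, about 3 SD of non-fluorescent compounds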;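 further: AP2 carries R879A mutation and is captured from E. coli lysate; bead-bound FITC arrestin peptide fluorescence measuring arrestin peptide binding to AP2; 0% = DMSO wells and 100% = excess unlabeled arrestin peptide control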); details: FITC arrestin peptide, at 10 µM, stronger effect = higher value, AP2 beta2 appendage fragment, R879A mutant
AP-2 complex subunit beta (Homo sapiens), sequence (P63010 whole entry, looked up, the tested form may be a part, one chain of several): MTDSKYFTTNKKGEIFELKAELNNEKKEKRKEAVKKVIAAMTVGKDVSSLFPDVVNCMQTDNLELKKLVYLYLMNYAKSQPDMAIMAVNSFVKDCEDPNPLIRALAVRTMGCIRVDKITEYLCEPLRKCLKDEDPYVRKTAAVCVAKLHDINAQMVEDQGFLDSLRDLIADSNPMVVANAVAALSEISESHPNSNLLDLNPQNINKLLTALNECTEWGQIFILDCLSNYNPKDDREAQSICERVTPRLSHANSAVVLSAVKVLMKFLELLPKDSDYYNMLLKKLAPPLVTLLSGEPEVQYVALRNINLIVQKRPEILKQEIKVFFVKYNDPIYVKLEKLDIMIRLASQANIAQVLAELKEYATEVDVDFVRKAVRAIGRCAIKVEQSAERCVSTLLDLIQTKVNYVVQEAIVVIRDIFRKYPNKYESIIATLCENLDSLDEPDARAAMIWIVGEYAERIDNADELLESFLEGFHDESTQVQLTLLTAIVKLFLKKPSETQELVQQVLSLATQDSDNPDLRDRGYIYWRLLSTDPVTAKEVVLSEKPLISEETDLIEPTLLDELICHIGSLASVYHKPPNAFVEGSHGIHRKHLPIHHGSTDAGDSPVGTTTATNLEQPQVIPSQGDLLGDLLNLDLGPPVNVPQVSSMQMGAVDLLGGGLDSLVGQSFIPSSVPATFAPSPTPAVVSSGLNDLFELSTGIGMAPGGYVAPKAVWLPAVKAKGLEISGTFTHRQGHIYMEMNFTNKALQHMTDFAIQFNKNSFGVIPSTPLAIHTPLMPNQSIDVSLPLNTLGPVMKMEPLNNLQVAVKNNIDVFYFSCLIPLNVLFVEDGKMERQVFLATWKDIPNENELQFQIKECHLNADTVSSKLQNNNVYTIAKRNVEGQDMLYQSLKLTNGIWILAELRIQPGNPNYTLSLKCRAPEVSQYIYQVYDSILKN

[12] = cytosolic pH regulators acting via V-ATPase – S. cerevisiae, pHLuorin, HTS validation (AID 504600; in the data active means response above about 15%;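 further: plate controls were DMSO for no effect and reference compound for full effect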); details: V-ATPase proton transport, at 10 µM, stronger effect = higher value
[13] = system: anti-desmoglein-3 scFv antibody binding to human DSG3; experiment: blockers of pathogenic pemphigus antibody–desmoglein-3 binding – biochemical, validation compound set, bead-based, flow cytometry, pilot screen (AID 588368;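 active means binding below the plate cutoff, the plate median minus 3 SD, with a reading above zero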;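 further: signal is the median channel fluorescence of bead-bound GFP antibody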); details: Protein G beads, DSG3-Fc, scFv-GFP binding, at 10 µM, stronger effect = lower value
[14] = Nile Red efflux blockade in pump-expressing yeast – validation compound set, multiplex, phenotypic, pilot screen (AID 588506;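 active means efflux inhibition above 0.42, the validation set average plus 4 SD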;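 further: Nile Red retained in cells so higher fluorescence means more efflux inhibition; 0 = negative control wells and 1 = enniatin B 25 µM full block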); details: S. cerevisiae pump-expressing triplex, Nile Red efflux flow cytometry; at 10 µM; stronger effect = higher value; the pumps come from Candida albicans
[15] = molecular target: ATP-binding cassette sub-family B member 6 (Homo sapiens) (UniProt Q9NP58); experiment: blockers of ABCB6-driven porphyrin uptake – K562-ABCB6 cells, flow cytometry, validation set, pilot screen (AID 588550;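 active means inhibition above the screen-wide mean plus 3 SD, about 51%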;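 further: 0% = DMSO wells and 100% = benzethonium chloride 70 µM positive control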); details: K562-ABCB6 porphyrin accumulation, 1 h, at 10 µM, stronger effect = higher value
ATP-binding cassette sub-family B member 6 (Homo sapiens), sequence (Q9NP58 whole entry, looked up): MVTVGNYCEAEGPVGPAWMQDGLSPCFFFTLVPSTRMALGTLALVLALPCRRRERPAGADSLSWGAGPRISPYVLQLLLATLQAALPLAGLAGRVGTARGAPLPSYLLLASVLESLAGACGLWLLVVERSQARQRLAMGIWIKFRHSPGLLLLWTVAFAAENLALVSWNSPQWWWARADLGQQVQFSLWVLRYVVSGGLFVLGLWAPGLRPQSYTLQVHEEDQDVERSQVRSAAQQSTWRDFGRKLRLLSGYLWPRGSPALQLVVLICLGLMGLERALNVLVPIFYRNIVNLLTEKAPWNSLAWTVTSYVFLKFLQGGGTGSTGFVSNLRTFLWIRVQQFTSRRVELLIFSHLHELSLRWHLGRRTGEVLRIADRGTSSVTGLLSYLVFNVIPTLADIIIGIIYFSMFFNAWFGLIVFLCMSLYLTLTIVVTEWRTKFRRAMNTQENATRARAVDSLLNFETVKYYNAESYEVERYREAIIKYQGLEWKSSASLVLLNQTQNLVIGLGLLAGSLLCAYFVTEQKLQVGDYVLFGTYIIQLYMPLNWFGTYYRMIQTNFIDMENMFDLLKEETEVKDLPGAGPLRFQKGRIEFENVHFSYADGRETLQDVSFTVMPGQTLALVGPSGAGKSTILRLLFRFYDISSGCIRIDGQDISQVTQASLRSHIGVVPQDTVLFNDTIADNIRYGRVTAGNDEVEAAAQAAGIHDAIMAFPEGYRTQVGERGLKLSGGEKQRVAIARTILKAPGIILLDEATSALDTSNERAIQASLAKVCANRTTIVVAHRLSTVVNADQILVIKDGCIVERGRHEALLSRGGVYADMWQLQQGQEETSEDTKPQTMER

[16] = AML differentiation inducers, ER-HoxA9 marrow cells – cell-based, GFP/MAC1 double positive, flow cytometry, validation set, primary screen (AID 588685); details: stronger effect = higher value, normalized: vehicle 0, fulvestrant 100;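 further: compound exposure lasts four days before antibody staining and flow analysis; 0% = DMSO wells and 100% = 5 µM fulvestrant positive control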

| SMILES | percent of DMSO control GFP [1] | GFP response vs DMSO [2] | percent response of DMSO control [3] | GFP response vs DMSO [4] | GFP response, % of DMSO [5] | double positive events [6] | vesicle binding response [6] | inhibition [7] | superoxide response (% of plate) [8] | aptamer binding inhibition [9] | response [10] | inhibition [11] | response [12] | binding (% of control) [13] | efflux inhibition (fraction of control) [14] | inhibition [15] | differentiation response [16] |
| --- | --- | --- | --- | --- | --- | --- | --- | --- | --- | --- | --- | --- | --- | --- | --- | --- | --- |
| CCC1CCc2c(sc(NC(=O)c3cccnc3)c2C(N)=O)C1 (stereo not given) | 97.6% (inactive) | 102% (inactive) | 96.4% (inactive) | 108% (inactive) | 107% (inactive) | 64.4% | 252% (inactive) | -38.6% (inactive) | 99.6% (inactive) | 7% (inactive) | -24.4% (inactive) | 5.47% (inactive) | -30.9% (inactive) | 98.3% (inactive) | -0.09 (inactive) | 14% (inactive) | 38.4% (inactive) |
| O=C(O)C1Cc2ccccc2CN1S(=O)(=O)c1ccccc1 (stereo not given) | 98.8% (inactive) | 104% (inactive) | 92.9% (inactive) | 118% (inactive) | 96.8% (inactive) | 60.9% | 186% (inactive) | -12.7% (inactive) | 107% (inactive) | 4% (inactive) | -23.4% (inactive) | 1.65% (inactive) | 1.38% (inactive) | 104% (inactive) | -0.17 (inactive) | 9% (inactive) | 2.4% (inactive) |
| COc1ccc(C2C3=C(CC(C)(C)CC3=O)N(C)C3=C2C(=O)CC(C)(C)C3)cc1 | 101% (inactive) | 99.6% (inactive) | 88% (inactive) | 110% (inactive) | 118% (inactive) | 62.6% | 173% (inactive) | 4.84% (inactive) | 104% (inactive) | 5% (inactive) | -20.5% (inactive) | 2.92% (inactive) | -12.8% (inactive) | 100% (inactive) | -0.09 (inactive) | 3% (inactive) | 3.88% (inactive) |
| CC(C)(CO)CNC(=O)CC1C(=O)NCCN1CC(c1ccccc1)c1ccccc1 (stereo not given) | 97.8% (inactive) | 106% (inactive) | 86.3% (inactive) | 114% (inactive) | 96% (inactive) | 65.3% | 7860% (inactive) | 3.67% (inactive) | 115% (inactive) | -1% (inactive) | -3.26% (inactive) | -0.19% (inactive) | 0.18% (inactive) | 99.5% (inactive) | 0.05 (inactive) | 7% (inactive) | -8.8% (inactive) |
| O=C(Nc1nc2ccccc2s1)c1ccc(F)cc1 | 100% (inactive) | 106% (inactive) | 102% (inactive) | 109% (inactive) | 105% (inactive) | 59.5% | 297% (inactive) | -4.52% (inactive) | 103% (inactive) | 3% (inactive) | -12.7% (inactive) | -2.74% (inactive) | 4.11% (inactive) | 101% (inactive) | -0.13 (inactive) | 9% (inactive) | -4% (inactive) |
| NC(N)=NC(N)=NCCc1ccccc1 | 101% (inactive) | 112% (inactive) | 100% (inactive) | 94% (inactive) | 100% (inactive) | 59.4% | 210% (inactive) | 3.7% (inactive) | 105% (inactive) | 0% (inactive) | -4.33% (inactive) | 7.19% (inactive) | -3.91% (inactive) | 88.8% (inactive) | 0.24 (inactive) | -4% (inactive) | -8.55% (inactive) |
| Cc1nonc1CN(C)C(=O)c1ccc(OC2CCN(Cc3ccccn3)CC2)cc1 | 107% (inactive) | 97.2% (inactive) | 113% (inactive) | 83.5% (inactive) | 102% (inactive) | 61.2% | 249% (inactive) | 19.3% (inactive) | 95.8% (inactive) | 0% (inactive) | -11.2% (inactive) | -5.72% (inactive) | 2.07% (inactive) | 97.6% (inactive) | 0.14 (inactive) | 13% (inactive) | 6.11% (inactive) |
| COC(=O)C1[C@H]2C(=O)N(Cc3cccs3)C[C@]23C=C[C@H]1O3 (stereo not given in full) | 105% (inactive) | 90.9% (inactive) | 105% (inactive) | 80.2% (inactive) | 99.5% (inactive) | 58.4% | 194% (inactive) | 28.6% (inactive) | 98.1% (inactive) | 2% (inactive) | -4.45% (inactive) | -9.57% (inactive) | 2.19% (inactive) | 95% (inactive) | 0.3 (inactive) | 6% (inactive) | 14.9% (inactive) |
| O=C(CCCn1c(=O)oc2ccccc21)N1CCN(c2ccc(F)cc2)CC1 | 101% (inactive) | 93% (inactive) | 103% (inactive) | 77.7% (inactive) | 91.4% (inactive) | 46.7% | 9.2% (active) | -1.79% (inactive) | 111% (inactive) | 1% (inactive) | 10.4% (inactive) | -3.97% (inactive) | 1.31% (inactive) | 102% (inactive) | 0.15 (inactive) | 9% (inactive) | -26.4% (inactive) |
| CC1CCN(C(=O)Oc2ccccc2)CC1 | 105% (inactive) | 111% (inactive) | 103% (inactive) | 102% (inactive) | 107% (inactive) | 57.9% | 143% (inactive) | 2.93% (inactive) | 111% (inactive) | 0% (inactive) | 0.66% (inactive) | -6.8% (inactive) | 0.42% (inactive) | 101% (inactive) | 0.045 (inactive) | 5% (inactive) | -6.03% (inactive) |

Reference: PubChem BioAssay
